The values below come from PubChem BioAssay (NCI).

Test [1] can be described thus: NCI Yeast Anticancer Drug Screen. Data for the rad50 strain (AID 155).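 Further: 0% = growth of vehicle-only cultures of the same strain.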 The note with it: S. cerevisiae rad50 strain growth inhibition; at 50.0 µM; stronger effect = higher value. Summed up: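 Cells are treated with compound, grown, and their growth is then scored against vehicle-only cultures of the same repair-deficient yeast strain.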
Test [2] can be described thus: NCI Yeast Anticancer Drug Screen. Data for the mec2-1 strain (AID 157). Particulars: S. cerevisiae mec2-1 strain, at 50.0 µM, stronger effect = higher value. In short, it runs like this: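 Strain: mec2-1 (DNA repair/cell cycle alteration). Compound exposure, then growth measured; inhibition expressed relative to vehicle.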
Test [3] is described as follows: NCI Yeast Anticancer Drug Screen. Data for the sgs1 mgt1 strain (AID 161).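 Further: 0% = growth of cultures given vehicle only.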 Particulars: S. cerevisiae sgs1 mgt1 strain, at 50.0 µM, stronger effect = higher value. In short, it runs like this:
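Read-out: growth inhibition vs vehicle controls. Cells: mutant yeast strain deficient in DNA damage repair.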

A short description of test [4]: NCI Yeast Anticancer Drug Screen. Data for the cln2 rad14 strain (AID 165).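 Further: 0% = growth equal to vehicle treated cultures.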 The note with it: S. cerevisiae cln2 rad14 strain, at 50.0 µM, stronger effect = higher value. Summed up:
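Compounds are applied to the cln2 rad14 yeast strain, and growth is then compared with that of vehicle-treated cultures to give inhibition.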

Test [5] is described as follows: NCI Yeast Anticancer Drug Screen. Data for the bub3 strain (AID 167). Particulars: S. cerevisiae bub3 mutant strain, at 50.0 µM, stronger effect = higher value. In short, it runs like this: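 Part of a panel of yeast mutants defective in DNA damage repair or cell cycle regulation. Each strain is grown with compound, and inhibition is calculated relative to solvent-treated cultures.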

Test [6] can be described thus: NCI Yeast Anticancer Drug Screen. Data for the mlh1 rad18 strain (AID 175). Particulars: S. cerevisiae mlh1 rad18 strain growth inhibition; at 50.0 µM; stronger effect = higher value. Summed up: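 Read-out is yeast growth inhibition, calculated against vehicle-only controls. The compound was applied to a strain engineered with DNA damage repair alterations.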

Where “and” joins values, the source holds several entries; their conditions need not be identical. Identical values can stand only once. Compounds without any hit were thinned out: in the full panel of roughly 79,000, 15% have a hit. More than one record can exist for a structure, and the calls need not agree. Calls of active or inactive are those of the source. No stated cut-off is given here; in the data, active means growth inhibition above about 70%; inactive means the rest.

Turning to `OCN1CCC23c4c5ccc(O)c4OC2C(O)C=CC3C1C5` (centres undefined), the growth inhibition in test [1] is -4.75% (inactive); in test [2], -3.4% (inactive); in test [3], 3.35% (inactive); in test [4] it was -68.5% (inactive); in test [5], 20.1% (inactive); in test [6], -12% (inactive).
For the compound `CC(C)CC(N)C(=O)O` (centres undefined), the growth inhibition in test [1] was -6% (inactive) and -19.2% (inactive); in test [2] it was -4.8% (inactive) and 9.15% (inactive); in test [3], -3.25% (inactive) and -31.2% (inactive); in test [4], -11.1% (inactive) and -34% (inactive); in test [5], 5.7% (inactive) and -8.45% (inactive); in test [6] it was 6.15% (inactive) and -40.9% (inactive).
Turning to `CC(C)CC(NC=O)C(=O)NC(Cc1ccccc1)NC(=O)CNC(=O)C(C)NC(=O)C(N)Cc1ccc(O)cc1` (centres undefined), the growth inhibition in test [1] is -17.3% (inactive); in test [2], -9.9% (inactive); in test [3], -0.9% (inactive); in test [4], 15.4% (inactive); in test [5], -5.15% (inactive); in test [6] it was -6.45% (inactive).
On to `Cc1csc(N/C(=N/[N+](=O)[O-])N(C)C)n1`, for which the growth inhibition in test [1] is -35.5% (inactive); in test [2], 0.65% (inactive); in test [3], -9.15% (inactive); in test [4] it was -10.8% (inactive); in test [5], 2.1% (inactive); in test [6] it was -3.7% (inactive).
Turning to `C[C@@]1(CCCCCCCCCCc2ccccc2)C[C@@]2(C)OC(=O)C[C@H]2OO1`, the growth inhibition was -15.1% (inactive) in test [1]; -6.05% (inactive) in test [2]; -20.2% (inactive) in test [3]; -39% (inactive) in test [4]; -80.7% (inactive) in test [5]; -25.6% (inactive) in test [6].
As to `CCN1CCC2(CC1)COCc1ccccc12`, the growth inhibition in test [1] is 18.3% (inactive); in test [2], 7.8% (inactive); in test [3], 16.4% (inactive); in test [4] it was 4.15% (inactive); in test [5] it was 3.15% (inactive); in test [6] it was 29.6% (inactive).
For the compound `CN1C2C=CC1c1c(C3=NC(C)(C)CO3)cccc12` (centres undefined), the growth inhibition in test [1] is -8.15% (inactive); in test [2], -8.05% (inactive); in test [3] it was -7.95% (inactive); in test [4], -36% (inactive); in test [5] it was 6.85% (inactive); in test [6], 2.6% (inactive).
In the case of `CCCCC(CC)C(=O)O` (centres undefined), the growth inhibition was -12.6% (inactive) and 33.9% (inactive) in test [1]; -0.3% (inactive) and 11.5% (inactive) in test [2]; -1.65% (inactive) and -1.3% (inactive) in test [3]; 0.2% (inactive) and 6% (inactive) in test [4]; -13.7% (inactive) and 6.6% (inactive) in test [5]; -10.7% (inactive) and 7% (inactive) in test [6].
Take `O=C(N1CCCC1)C1(c2cccc(Cl)c2)CCNCC1`: the growth inhibition is -26.1% (inactive) in test [1]; -53% (inactive) in test [2]; -16.2% (inactive) in test [3]; 0.25% (inactive) in test [4]; -28.1% (inactive) in test [5]; -20.7% (inactive) in test [6].
As to `O=C(N/N=C/c1cc(Br)cc(Br)c1[O-])c1ccccc1O.O=C(N/N=C/c1cc(Br)cc(Br)c1[O-])c1ccccc1O.[Cl-].[Fe+3]`, the growth inhibition is -3.25% (inactive) in test [1]; 0.15% (inactive) in test [2]; -4.95% (inactive) in test [3]; -30.1% (inactive) in test [4]; 12.1% (inactive) in test [5]; 13.3% (inactive) in test [6].
Consider `C(=C/P(c1ccccc1)c1ccccc1)/P(c1ccccc1)c1ccccc1`, for which the growth inhibition in test [1] was 4.05% (inactive); in test [2], 8.95% (inactive); in test [3], 1.9% (inactive); in test [4] it was -18.4% (inactive); in test [5], 2.75% (inactive); in test [6], 2.7% (inactive).
With `COc1cc(Cl)c(OP(=O)(OC)OC)cc1Cl`, the growth inhibition is -3.8% (inactive) in test [1]; 9.4% (inactive) in test [2]; 12.3% (inactive) in test [3]; -1.9% (inactive) in test [4]; -1.05% (inactive) in test [5]; 5.75% (inactive) in test [6].
Regarding `c1cc2c(cc1C1OCC3C(c4ccc5c(c4)OCO5)OCC13)OCO2` (centres undefined), the growth inhibition in test [1] is 75.1% (active) and 30.8% (inactive); in test [2], 74.6% (active) and -0.05% (inactive); in test [3] it was 82.5% (active) and 57.4% (inactive); in test [4], 44.4% (inactive) and 34.4% (inactive); in test [5], 81.5% (active) and 54.3% (inactive); in test [6], 67% (inactive) and 31.7% (inactive).
On to `O=C(O)c1cc[c]([Hg][S]c2ncnc3nc[nH]c23)cc1`, for which the growth inhibition in test [1] is 99% (active); in test [2], 98.3% (active); in test [3], 98.6% (active); in test [4], 98.2% (active); in test [5], 97.5% (active); in test [6] it was 98.9% (active).
For the compound `CC12OCCN1CCO2`, the growth inhibition in test [1] is 10.9% (inactive); in test [2], -3.25% (inactive); in test [3], 11.8% (inactive); in test [4], 5.45% (inactive); in test [5] it was 12.8% (inactive); in test [6], 4% (inactive).
Regarding `CCCCCCCCCCCCC(=O)O.[Pb]`, the growth inhibition in test [1] is 1.45% (inactive); in test [2], 10.2% (inactive); in test [3], -14.4% (inactive); in test [4] it was 24.2% (inactive); in test [5], -2.05% (inactive); in test [6], 3.35% (inactive).
For the compound `CCOP(O)(=S)OCC.[Yb]`, the growth inhibition is 22.4% (inactive) in test [1]; -2.45% (inactive) in test [2]; -1.1% (inactive) in test [3]; -22.7% (inactive) in test [4]; -1.35% (inactive) in test [5]; -7.4% (inactive) in test [6].
Turning to `CC(C)(C1CCC(O)CC1)C1CCC(O)CC1` (centres undefined), the growth inhibition in test [1] was 19.5% (inactive) and 13.4% (inactive); in test [2], -19.5% (inactive) and -13.6% (inactive); in test [3] it was -12.2% (inactive) and -21.9% (inactive); in test [4] it was -12.6% (inactive) and -17.6% (inactive); in test [5] it was -5.75% (inactive) and -21.8% (inactive); in test [6] it was 31.4% (inactive) and 16.1% (inactive).
Take `CNC(C)(C)Cc1ccc(Cl)cc1`: the growth inhibition in test [1] was 33.5% (inactive); in test [2], 10.8% (inactive); in test [3], 27.9% (inactive); in test [4] it was 24.9% (inactive); in test [5], 4.6% (inactive); in test [6] it was -0.45% (inactive).
